Laboratory results taken from ChEMBL document CHEMBL3988442, “University of Dundee, Small-Polar-MMV Screening Library” (2021).
For some assays here: Results with a measured potency or affinity are listed apart.

Legend:
Parameters in all cases: scale not given: direction of the effect not stated beside the values
[1] = target: Protein translocase subunit SecA (Escherichia coli (strain K12)) (UniProt P10408); assay: Assay to Identify E. coli SecA ATPase Inhibitors; format: functional; conditions: 30 µM
Sequence of Protein translocase subunit SecA (Escherichia coli (strain K12)) (P10408 whole entry): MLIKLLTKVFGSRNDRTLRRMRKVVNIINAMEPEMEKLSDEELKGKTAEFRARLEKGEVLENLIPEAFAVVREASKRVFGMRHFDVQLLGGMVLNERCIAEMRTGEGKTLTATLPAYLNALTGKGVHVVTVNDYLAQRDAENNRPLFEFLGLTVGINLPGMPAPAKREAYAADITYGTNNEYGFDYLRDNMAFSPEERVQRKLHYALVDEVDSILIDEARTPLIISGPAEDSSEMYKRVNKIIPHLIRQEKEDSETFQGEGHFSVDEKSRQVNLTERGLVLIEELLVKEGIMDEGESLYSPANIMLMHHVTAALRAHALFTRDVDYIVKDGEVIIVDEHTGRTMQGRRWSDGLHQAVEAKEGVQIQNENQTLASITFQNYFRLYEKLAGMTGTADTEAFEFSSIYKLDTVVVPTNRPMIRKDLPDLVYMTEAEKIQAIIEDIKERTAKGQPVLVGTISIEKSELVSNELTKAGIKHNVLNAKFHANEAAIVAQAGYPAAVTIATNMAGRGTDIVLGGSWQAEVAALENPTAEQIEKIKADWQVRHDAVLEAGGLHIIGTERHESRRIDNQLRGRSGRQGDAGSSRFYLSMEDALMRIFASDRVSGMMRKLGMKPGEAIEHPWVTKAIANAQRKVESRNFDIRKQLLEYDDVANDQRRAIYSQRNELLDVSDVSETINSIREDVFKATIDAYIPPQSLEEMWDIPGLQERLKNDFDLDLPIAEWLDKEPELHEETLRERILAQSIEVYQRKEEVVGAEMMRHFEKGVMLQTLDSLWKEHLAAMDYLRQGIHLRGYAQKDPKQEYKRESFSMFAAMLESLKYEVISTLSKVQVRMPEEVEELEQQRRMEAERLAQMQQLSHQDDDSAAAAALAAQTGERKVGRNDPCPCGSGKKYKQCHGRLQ

[2] = target: T1, Ubiquitin-activating enzyme e1, putative (Leishmania donovani (strain BPK282A1)) (UniProt E9BSI1); assay: Leishmania donovani Ubiquitin Activating Enzyme (LdE1); format: functional; conditions: 30 µM
T1 sequence (whole entry): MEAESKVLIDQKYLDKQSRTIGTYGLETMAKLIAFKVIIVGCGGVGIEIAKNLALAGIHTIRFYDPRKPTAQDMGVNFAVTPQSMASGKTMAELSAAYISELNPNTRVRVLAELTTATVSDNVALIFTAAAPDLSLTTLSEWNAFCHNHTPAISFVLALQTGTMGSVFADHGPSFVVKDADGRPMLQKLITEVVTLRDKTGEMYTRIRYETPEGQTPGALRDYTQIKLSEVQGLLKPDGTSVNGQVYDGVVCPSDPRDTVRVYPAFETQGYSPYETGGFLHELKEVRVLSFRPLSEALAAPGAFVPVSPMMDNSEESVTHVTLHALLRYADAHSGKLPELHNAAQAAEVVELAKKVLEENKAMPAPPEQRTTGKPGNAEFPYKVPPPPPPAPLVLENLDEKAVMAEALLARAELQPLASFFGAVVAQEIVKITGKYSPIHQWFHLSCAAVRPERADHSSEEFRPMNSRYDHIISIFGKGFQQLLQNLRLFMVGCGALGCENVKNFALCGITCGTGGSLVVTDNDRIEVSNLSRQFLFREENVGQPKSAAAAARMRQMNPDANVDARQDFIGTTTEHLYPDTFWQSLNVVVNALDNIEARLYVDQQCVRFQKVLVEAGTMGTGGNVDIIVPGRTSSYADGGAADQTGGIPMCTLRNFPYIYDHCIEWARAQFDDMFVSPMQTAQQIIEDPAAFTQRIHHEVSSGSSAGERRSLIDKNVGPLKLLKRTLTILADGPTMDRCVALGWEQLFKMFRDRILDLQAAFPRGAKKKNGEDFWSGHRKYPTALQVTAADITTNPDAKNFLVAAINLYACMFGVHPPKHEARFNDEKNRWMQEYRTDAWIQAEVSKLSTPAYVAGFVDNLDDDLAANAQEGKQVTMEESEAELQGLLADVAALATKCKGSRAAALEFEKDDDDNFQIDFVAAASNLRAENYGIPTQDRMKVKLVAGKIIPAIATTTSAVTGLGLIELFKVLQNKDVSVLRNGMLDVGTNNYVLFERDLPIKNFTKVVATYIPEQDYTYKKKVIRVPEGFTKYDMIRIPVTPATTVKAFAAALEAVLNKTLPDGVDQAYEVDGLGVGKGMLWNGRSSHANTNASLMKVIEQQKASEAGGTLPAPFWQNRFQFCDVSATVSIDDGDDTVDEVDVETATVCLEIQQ

[3] = target: AMP-activated protein kinase, AMPK (Homo sapiens) (UniProt P54646+O43741+P54619+Q9UGJ0+Q9Y478+Q13131+Q9UGI9); assay: AMP-dependent Kinase enzyme assay. An in vitro enzyme assay that detects ADP turnover that is directly proportional to AMPK activity. This uses naive AMPK that is activated during the assay with MK-8722; format: functional; conditions: 30 µM
[4] = target: Sialic acid-binding Ig-like lectin 9 (Homo sapiens) (UniProt Q9Y336); assay: Hs-Siglec9 ALPHAscreen SOP 20170721; conditions: 10 µM
Sequence of Sialic acid-binding Ig-like lectin 9 (Homo sapiens) (Q9Y336 whole entry): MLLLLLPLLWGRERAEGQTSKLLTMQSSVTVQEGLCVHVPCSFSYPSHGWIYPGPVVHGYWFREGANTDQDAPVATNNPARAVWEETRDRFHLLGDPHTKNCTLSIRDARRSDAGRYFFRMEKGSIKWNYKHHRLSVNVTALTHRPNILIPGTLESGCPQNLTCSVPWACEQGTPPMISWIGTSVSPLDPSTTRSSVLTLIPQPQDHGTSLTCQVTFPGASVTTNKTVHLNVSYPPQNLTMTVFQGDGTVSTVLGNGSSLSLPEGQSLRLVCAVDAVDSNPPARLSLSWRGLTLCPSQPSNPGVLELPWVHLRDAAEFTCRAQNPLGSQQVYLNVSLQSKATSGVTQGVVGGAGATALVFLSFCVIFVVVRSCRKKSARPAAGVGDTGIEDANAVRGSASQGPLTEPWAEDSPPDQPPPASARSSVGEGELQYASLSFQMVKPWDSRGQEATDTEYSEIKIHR

Trypanosoma cruzi = assay: Trypanosoma cruzi phosphomannomutase and mannose-1-phosphate guanylyltransferase assay; format: functional; conditions: 10 µM
[5] = target: T2, Arginase-2, mitochondrial (Homo sapiens) (UniProt P78540); assay: in vitro enzyme assay to detect the production of urea directly proportional to the activity of Arginase II; format: functional; conditions: 33.3 µM; further: in the data most compounds retested in dose-response had high values
T2 sequence (whole entry): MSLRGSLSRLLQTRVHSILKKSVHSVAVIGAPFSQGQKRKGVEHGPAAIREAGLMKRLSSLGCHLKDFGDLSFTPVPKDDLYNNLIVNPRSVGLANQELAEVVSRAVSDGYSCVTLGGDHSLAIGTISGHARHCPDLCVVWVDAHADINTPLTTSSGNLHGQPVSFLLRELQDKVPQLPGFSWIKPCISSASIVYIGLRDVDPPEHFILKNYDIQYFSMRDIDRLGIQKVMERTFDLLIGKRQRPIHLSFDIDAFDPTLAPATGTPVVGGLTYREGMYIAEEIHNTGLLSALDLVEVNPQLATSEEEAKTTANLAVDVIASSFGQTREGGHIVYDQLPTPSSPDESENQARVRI

[6] = target: T3, Proteasome subunit beta (Trypanosoma cruzi) (UniProt O96673); assay: Trypanosoma cruzi proteasome chymotrypsin-like activity (TcProtChymo) assay.; further: in the data most compounds retested in dose-response had high values; format: functional; conditions: 9.37 µM
T3 sequence (whole entry): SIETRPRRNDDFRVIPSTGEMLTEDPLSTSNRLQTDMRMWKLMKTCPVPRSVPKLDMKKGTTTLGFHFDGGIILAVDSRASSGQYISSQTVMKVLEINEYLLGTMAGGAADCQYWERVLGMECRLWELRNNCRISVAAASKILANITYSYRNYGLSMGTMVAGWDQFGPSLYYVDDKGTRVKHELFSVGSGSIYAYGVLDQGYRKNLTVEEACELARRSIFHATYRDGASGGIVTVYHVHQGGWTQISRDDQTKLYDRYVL

Homo sapiens = species: Homo sapiens; assay: To identify inhibition of the IFN signalling (Jak-Stat) pathway via expression of an eGFP reporter gene under the control of an IFN-stimulated response element (ISRE) containing MxA promoter.; format: functional; conditions: 30 µM
[7] = target: T4, Tyrosyl-tRNA synthetase, putative (Trypanosoma cruzi (strain CL Brener)) (UniProt Q4DSP6); assay: Trypanosoma cruzi tyrosyl tRNA synthetase (TcYRS) _High Tyrosine SOP; format: functional; conditions: 30 µM; further: in the data most compounds retested in dose-response had high values
T4 sequence (whole entry): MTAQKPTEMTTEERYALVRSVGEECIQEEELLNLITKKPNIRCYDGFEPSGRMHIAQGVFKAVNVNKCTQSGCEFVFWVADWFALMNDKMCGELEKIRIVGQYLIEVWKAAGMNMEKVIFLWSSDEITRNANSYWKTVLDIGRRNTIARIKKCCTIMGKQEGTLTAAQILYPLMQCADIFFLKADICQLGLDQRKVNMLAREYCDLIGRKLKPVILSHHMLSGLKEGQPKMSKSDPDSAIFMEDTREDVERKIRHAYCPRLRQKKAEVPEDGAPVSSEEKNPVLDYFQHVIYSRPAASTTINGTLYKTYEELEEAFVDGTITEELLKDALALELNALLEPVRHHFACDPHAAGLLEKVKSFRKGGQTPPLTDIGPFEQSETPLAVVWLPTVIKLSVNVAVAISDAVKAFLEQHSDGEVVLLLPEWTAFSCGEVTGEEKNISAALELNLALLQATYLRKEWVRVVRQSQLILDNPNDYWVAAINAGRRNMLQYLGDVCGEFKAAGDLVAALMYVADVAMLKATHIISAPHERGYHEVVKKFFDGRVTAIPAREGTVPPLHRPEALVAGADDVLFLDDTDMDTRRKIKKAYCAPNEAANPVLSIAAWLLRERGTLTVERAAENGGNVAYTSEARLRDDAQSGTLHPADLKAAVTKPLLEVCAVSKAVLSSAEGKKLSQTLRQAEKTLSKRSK

[8] = target: T4, Tyrosyl-tRNA synthetase, putative (Trypanosoma cruzi (strain CL Brener)); assay: Trypanosoma cruzi tyrosyl tRNA synthetase (TcYRS) SOP; format: functional; conditions: 30 µM
[9] = target: Chromo domain-containing protein 1 (Saccharomyces cerevisiae (strain ATCC 204508 / S288c) (Baker's yeast)) (UniProt P32657); assay: ScCHD-1 Enzyme Inhibition Assay; format: functional; conditions: 30 µM; further: in the data most compounds retested in dose-response had high values
Sequence of Chromo domain-containing protein 1 (Saccharomyces cerevisiae (strain ATCC 204508 / S288c) (Baker's yeast)) (P32657 whole entry, the tested form may be a part): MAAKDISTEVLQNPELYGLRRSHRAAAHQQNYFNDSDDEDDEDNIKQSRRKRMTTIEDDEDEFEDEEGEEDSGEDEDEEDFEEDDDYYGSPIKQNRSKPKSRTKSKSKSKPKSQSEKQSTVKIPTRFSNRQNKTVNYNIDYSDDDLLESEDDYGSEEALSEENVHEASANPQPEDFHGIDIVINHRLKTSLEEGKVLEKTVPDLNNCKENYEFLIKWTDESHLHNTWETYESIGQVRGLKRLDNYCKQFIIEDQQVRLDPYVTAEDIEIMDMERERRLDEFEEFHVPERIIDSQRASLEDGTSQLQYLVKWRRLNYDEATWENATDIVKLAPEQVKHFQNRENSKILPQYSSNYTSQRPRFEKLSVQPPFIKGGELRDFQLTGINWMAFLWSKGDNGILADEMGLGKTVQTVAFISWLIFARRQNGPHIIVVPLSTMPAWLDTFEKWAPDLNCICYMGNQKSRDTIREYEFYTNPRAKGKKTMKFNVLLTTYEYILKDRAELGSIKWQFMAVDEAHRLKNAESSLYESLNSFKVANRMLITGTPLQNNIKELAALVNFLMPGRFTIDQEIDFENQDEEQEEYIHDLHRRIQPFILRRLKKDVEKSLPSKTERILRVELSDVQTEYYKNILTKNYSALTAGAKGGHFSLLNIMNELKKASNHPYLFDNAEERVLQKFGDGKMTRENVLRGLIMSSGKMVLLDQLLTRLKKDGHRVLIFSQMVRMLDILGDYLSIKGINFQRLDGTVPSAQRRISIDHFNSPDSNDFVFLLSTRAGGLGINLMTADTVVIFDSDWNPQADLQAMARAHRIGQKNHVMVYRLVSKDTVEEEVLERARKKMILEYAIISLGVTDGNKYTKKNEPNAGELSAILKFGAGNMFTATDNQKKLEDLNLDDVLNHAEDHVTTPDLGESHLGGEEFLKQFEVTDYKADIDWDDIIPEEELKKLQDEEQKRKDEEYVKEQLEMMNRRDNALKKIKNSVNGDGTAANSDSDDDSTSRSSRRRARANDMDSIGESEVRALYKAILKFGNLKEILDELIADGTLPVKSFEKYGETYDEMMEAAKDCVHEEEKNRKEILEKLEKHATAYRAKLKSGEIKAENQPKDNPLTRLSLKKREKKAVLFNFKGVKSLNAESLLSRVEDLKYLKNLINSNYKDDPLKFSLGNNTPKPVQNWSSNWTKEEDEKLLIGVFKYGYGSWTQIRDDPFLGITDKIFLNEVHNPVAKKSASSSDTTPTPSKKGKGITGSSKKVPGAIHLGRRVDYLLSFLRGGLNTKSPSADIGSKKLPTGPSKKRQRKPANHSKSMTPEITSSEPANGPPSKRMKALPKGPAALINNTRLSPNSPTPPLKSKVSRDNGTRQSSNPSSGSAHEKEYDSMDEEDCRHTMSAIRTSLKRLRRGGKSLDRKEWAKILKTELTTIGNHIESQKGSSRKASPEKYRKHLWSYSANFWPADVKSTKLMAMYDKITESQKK

| Structure (SMILES) | Percent Effect [1] [%] | Percent Effect [2] [%] | Percent Effect [3] [%] | Percent Effect [4] [%] | Percent Effect (Trypanosoma cruzi) [%] | Percent Effect [5] [%] | Percent Effect [6] [%] | Percent Effect (Homo sapiens) [%] | Percent Effect [7] [%] | Percent Effect [8] [%] | Percent Effect [9] [%] |
| --- | --- | --- | --- | --- | --- | --- | --- | --- | --- | --- | --- |
| CCCc1nc(N2CCN(CC)CC2)c2c(n1)c(C)nn2CC | -0.47 | 7.79 | 2.46 | 26.2 | 5.01 | -6.9 | 10.5 | 10.3 | 7.53 | 16.1 | -5.13 |
| CCn1cnnc1C1CCN(C(=O)COc2ccccc2)CC1 | -7.35 | 13 | -3.46 | -2.33 | 4.6 | -0.21 | 5.74 | 7.87 | 4.76 | 11.8 | -22.2 |
| CN(C)CCN(Cc1ccc(Cl)cc1)C(=O)c1cc[nH]n1 | -2.91 | 20.8 | 3.16 | 18.6 | 2.23 | 3.53 | 17.9 | 3.16 | 7.37 | 17.9 | -5.67 |
| O=C(c1cccnc1-n1cncn1)N1CCN(CC2CC2)CC1 | -2.35 | 16.2 | -2.56 | 20.3 | 5.79 | 1.91 | 11.9 | 1.6 | 3.7 | 9.76 | -2.97 |
| CCCNC(=O)NC(=O)CN(CC(C)O)c1ccccc1 (stereo not given) | -3.79 | 10.4 | 2.88 | -6.45 | 6.95 | -0.632 | 6.22 | -9.46 | 5.71 | 9.41 | 2.09 |
| CN(CC(=O)N1CCCC1c1cnn(C)c1)c1ccc(Cl)cn1 (stereo not given) | -8.15 | 7.89 | -2.82 | -3.87 | -7.56 | 2.52 | 7.19 | 6.79 | 2.46 | 6.17 | 0.471 |
| CCc1ccc(NC(=O)c2cnc(N3CCN(C)CC3)nc2C)cc1 | -3.08 | 20.8 | -8.09 | -20.9 | 4.63 | -0.645 | 8.01 | 15.9 | 2.12 | 11.5 | -10.8 |
| CC(=O)N1CCCC1c1ccc(-c2c(C)noc2C)cn1 (stereo not given) | 0.953 | -4.05 | 8.36 | 2.83 | -3.56 | 6.26 | 4.52 | 5.24 | -1.07 | -3.9 | 3.24 |
| CN1CCCN(C[C@@H]2CN(C(=O)CCC3CCCC3)C[C@@H]2CO)CC1 | -5.09 | 7.79 | 1.31 | 18.7 | 4.62 | -8.28 | 3.66 | -0.683 | 6.45 | 11.1 | -3.02 |
| CNc1nc(CNC(=O)Nc2cccc(-c3nnco3)c2)cs1 | -5.07 | 8.11 | 1.7 | -1.65 | -3.81 | -4.25 | 4.13 | -4.5 | 2.97 | 1.22 | 4.29 |
